# NS1 function inh: blocks influenza NS1 protein function. Potency, µM (series often up to 46.1 µM), for inactives: at the top dose activity, positive = more growth. 0.4% of 270,000 active. AID 2326; calls by dose curve; note: actives are rising curves; nearly all actives have a fitted effect of over 50% in size
#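 A cell-based growth assay was used: compounds that relieve NS1-induced slow growth of budding yeast raise OD600. Assay medium was yeast nitrogen base with ammonium sulphate and -URA supplement, pH 6.0, with 2% galactose.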
# Pf growth 48h: P. falciparum growth inhibition at 48 hours (one generation). P. falciparum luciferase growth in erythrocytes, 48 h. Potency, µM (doses to about 28.7 µM), for the others: at the top dose activity change, negative = inhibition, most hits filed as inhibitors. 5.9% of 310,000 active; note: % is set by controls: 0 for no effect and ±100 for the full control effect
#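 Compounds are pin-transferred into medium, infected erythrocytes (2% hematocrit, 0.1% parasitemia final) are added, and plates sit one parasite generation at 37 C in 5% CO2. Detection reagent is then added and luminescence measured.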
# AMA1 RON2 block: inhibitors of Plasmodium falciparum AMA1-RON2 interaction; AlphaScreen AMA1-biotinylated RON2 peptide binding; Potency, µM (titrated, usually from 58.2 µM), for the others: at the top dose activity change, negative = inhibition, usual class: inhibitors; 0.2% of 360,000 active; AID 720542;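 note: 0% = vehicle wells and -100% = peptide control; nearly all actives have a fitted effect of over 45% in size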
#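 AMA1 (3D7) with his tag at 25 nM final met compounds first, then biotinylated RON2 peptide at 25 nM; detection used donor plus acceptor beads, 10 µg/mL apiece, read by AlphaScreen after 30 min at room temperature.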
# Sm TGR inh: inhibitors of Schistosoma mansoni thioredoxin glutathione reductase; Q962Y6; purified TGR, DTNB reduction, TNB absorbance 405 nm; Potency, µM (doses to about 114 µM), for the others: at the highest dose activity change, negative = inhibition, usual class: inhibitors; 3% of 360,000 active; note: % is set by controls: 0 for no effect and ±100 for the full control effect; nearly all actives have a fitted effect of over 60% in size
#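 First, TGR (20 nM dispensed) and NADPH were mixed with compound. Second, a 15 min room-temperature incubation followed. Third, further NADPH and then DTNB were added to start the reaction. Finally, TNB absorbance was monitored kinetically.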
# Pf growth 96h: P. falciparum growth inhibition at 96 hour, primary screen for plastid delayed-death inhibitors | P. falciparum luciferase reporter growth, 96 h | 6.9% of 320,000 active | Potency, µM (doses to about 28.7 µM), for the others: at the top dose activity change, negative = inhibition, actives largely listed as inhibitors; note: % is set by controls: 0 for no effect and ±100 for the full control effect
#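 Delayed-death screen, second-generation endpoint: infected erythrocytes, 2% hematocrit, 0.05% parasitemia final; 96 hours at 37 C, 5% CO2; luciferase detection reagent; luminescence decrease equals reduced growth.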
# The depositor's hits bear a star; u = inconclusive; x = no result given; [ ] = dose if it differs, or a comment. Most compounds without a hit are left out; they make up all but 11% or so of the library. Unless noted, calls come from the whole dose curve; as a rule, active = well fitted curve in the direction sought with a large enough effect; inconclusive = small, poorly fitted or top-dose-only effect, or another doubt; inactive = no such curve, though single readings can be large; an effect the other way counts as inactive or inconclusive. Potency is the fitted concentration of half-maximal effect.
SMILES,NS1 function inh,Pf growth 48h,AMA1 RON2 block,Sm TGR inh,Pf growth 96h
CC(=O)C1CCC2C3CCC4CC(=O)CCC4(C)C3C(C)(O)CC12C (centres undefined),x,x,-4%,x,x
CC(CCc1ccccc1)N1CCN(C)CC1 (centres undefined),6%,33%,0%,-1%,u
O=C(CN1CCN(C2CCCCC2)CC1)c1ccc2cc[nH]c2c1,-56%,x,5%,32µM*,4.7µM*
FC(F)(F)c1nc(-c2cccs2)ncc1-c1nnnn1-c1ccc(Cl)cc1,-37%,x,-1%,-7%,23%
Cc1ccc2c(c1)c1c3n2CC(=C2C(=O)OC(C)(C)OC2=O)NC3CCC1 (centres undefined),-59%,u,9%,u,0.19µM*
CC(C)CN(C(=O)CCC(=O)OCC(=O)N(C)c1ccccc1)c1c(N)n(CC(C)C)c(=O)[nH]c1=O,x,4%,-1%,0%,14%
CCN(CC)S(=O)(=O)c1cccc(NC(=O)COC(=O)/C=C/c2cccs2)c1,11%,-22%,-16%,9%,-10%
CN(C)c1ccc(NC(=O)c2cccc(C(=O)Nc3ccc(N(C)C)cc3)n2)cc1,16%,u,10µM*,-14%,8.3µM*
CC1CCCC(NC(=O)C2N(CCCN3CCCC3)C(=O)C3C(C(=O)Nc4ccc(Cl)cc4)C4C=CC32O4)C1C (centres undefined),-1%,u,-7%,3%,5.9µM*
Cc1ccc(OCCNC(=O)C2CC(=O)N(Cc3ccccc3)C2)cc1 (centres undefined),x,-26%,-2%[11.6 µM],-17%,u
Cc1ccc(-n2nc3c(=O)n(CCCC(=O)NCc4cccc(F)c4)nc(C)c3c2C)cc1,-2%,10µM*,2%,4%,46%
COc1cccc(OC)c1OCc1cc(C2C3CCCC=C3C(C#N)=C(N)C2(C#N)C#N)c(C)cc1C (centres undefined),17%,u,32%,40µM*,9.3µM*
Cc1c(Cl)cccc1NC(=O)CNC(=O)CCS(=O)(=O)c1ccc(F)cc1,x,-11%,1%,45µM*,u
C[C@@H]1CN([C@@H](C)CO)C(=O)c2cccc(NC(=O)Nc3ccccc3)c2O[C@H]1CN(C)C(=O)Nc1cccc2ccccc12,x,x,-3%,x,x
CC1=CC(=O)O[C@@H]1[C@@]1(C)C[C@H]2OC(=O)C[C@H]3[C@@H](C)C(=O)C(O)=C1[C@@]23CO,x,13µM*,9%,-19%,15µM*
Cc1ccc(N=Nc2c(O)ccc3cc(S(=O)(=O)O)ccc23)cc1,-3%,x,x,x,x
C[C@@H]1O[C@@H](Oc2c(-c3cc(O)c(O)c(O)c3)oc3cc(O)cc(O)c3c2=O)[C@H](O)[C@H](O)[C@H]1O,4%,13µM*,-20%,-17%,u
O=C(COC(=O)C1=COCCO1)Nc1ncc(C(F)(F)F)cc1Cl,5%,9%,4%,100µM*,u
O=C1C(=O)N(c2ccccn2)C(c2cccc([N+](=O)[O-])c2)/C1=C(/O)c1ccc(Br)cc1 (centres undefined),9%,28%,-9%,5%,u
CCCS(=O)(=O)c1nc(S(=O)(=O)c2ccc(C)cc2)c(N2CCC(C(N)=O)CC2)s1,-11%,-7%,-6%,45µM*,10µM*
O=C1N[C@@H](Cc2ccccc2)C(=O)N2[C@H]3Nc4ccccc4[C@@]3([C@]34C[C@H]5C(=O)N[C@@H](Cc6ccccc6)C(=O)N5[C@H]3Nc3ccccc34)C[C@@H]12,x,x,-10%,x,x
COc1ccc(NC(=O)C2CCN(S(=O)(=O)c3cccc4cccnc34)CC2)cc1OC,-36%,-7%,x,2%,6.6µM*
O=C(c1cc([N+](=O)[O-])ccc1Cl)N1CCN(c2ccccc2)CC1,-8%,29%,-14%,-16%,-1%
CCCn1ccc2c(OCC(=O)Nc3cc(C)ccc3C)cccc2c1=O,x,x,x,-1%,x
COc1ccc(-n2nc(C(=O)NCC(=O)Nc3cc(OC)ccc3OC)c3ccccc3c2=O)cc1,-4%,3.3µM*,-5%,-4%,u
SMILES,NS1 function inh,Pf growth 48h,AMA1 RON2 block,Sm TGR inh,Pf growth 96h
Cc1nn(CC(C)C)c(Cl)c1C(=O)N(c1ccc(Cl)cc1F)S(C)(=O)=O,-2%,35%,5%,-2%,38%
CSc1nc(=S)n(-c2ccccc2)c(C)c1C(C)=O,0%,8%,3%,40µM*,-10%
CC(C)Cn1cc(F)c(=O)n(CC(C)C)c1=O,x,6%,0%,2%,u
COCCNc1oc(/C=C/c2ccccc2OC)nc1S(=O)(=O)c1ccccc1,29%,9.3µM*,32%,13µM*,7.4µM*
Cc1ccc(-c2cc[n+](Cc3ccccc3)cc2)cc1,-1%,0.93µM*,8%,101%,296%
O=C(CN1CCc2cc3c(cc2C1)OCCCO3)Nc1ccc(S(=O)(=O)N2CCCC2)cc1,-1%,u,0%,-1%,13µM*
CCCC12CN3CC(C)(CN(C1)C3c1ccc(OC)cc1)C2=O (centres undefined),-7%,u,-4%,-3%,32%
Cc1sc2nc(CN3CCOCC3)nc(NS(=O)(=O)c3ccccc3)c2c1C,-7%,24%,10%,-13%,x
CCNc1c([N+](=O)[O-])c(=O)n(CC)c2ccccc12,2%,-1%,-1%,-5%,10%
COc1ccc(C(=O)NC2CCN(CC(=O)NCc3ccccc3)CC2)cc1,-1%,19%,-7%,7%,-1%
COC(=O)c1cc2occc2n1CC(=O)Nc1cccc(SC)c1,x,x,x,-2%,x
O=C(NCc1ccccc1)N1CCNCC1,-3%,-12%,-8%,-17%,u
CCC(c1nnnn1Cc1ccco1)N(Cc1cc2cc(C)cc(C)c2[nH]c1=O)CC1CCCO1 (centres undefined),2%,u,8%,22µM*,25%
Cc1ccc(Nc2nnc(-c3ccc(C)c(S(=O)(=O)N4CCN(C)CC4)c3)c3ccccc23)c(C)c1,x,x,x,-1%,x
Fc1ccc2c(c1)nnn2C1CCN(Cc2nnnn2C2CCCCC2)CC1,-6%,u,-11%,8%,-8%
O=C(NC1CC1)C1CCN(C2CCN(C(=O)c3c(F)cccc3Cl)CC2)CC1,-1%,15%,4%,-36%,21%
COc1ccc(C(=O)N2CCN(Cc3ccc4c(c3)OCO4)CC2)cc1OC,7%,-4%,-15%,11%,9.3µM*
O=[N+]([O-])c1ccc(C=Nc2cccc3ccccc23)s1,-44%,u,-29%,x,36%
CC1CCc2nn(CC(=O)Nc3ccc(F)cc3F)cc2C1 (centres undefined),-8%,12%,14%,8%,2.9µM*
Cc1ccc(Sc2c([N+](=O)[O-])c(=O)n(C)c3ccccc23)cc1,0%,u,-5%,2µM*,188%
CCOc1ccc(NC(=O)c2cccc(NC3=NC4CS(=O)(=O)CC4S3)c2)cc1 (centres undefined),-10%,15%,7%,-11%,8.3µM*
COc1ccc(CCn2c(N)c(C#N)c3nc4ccccc4nc32)cc1OC,-9%,5.9µM*,47%,43%,56%
CCC(CC)C(=O)Nc1ccc([N+](=O)[O-])cn1,x,-1%,2%,1%,u

# Bioassay records deposited in PubChem BioAssay by National Center for Advancing Translational Sciences (NCATS).
